# Experimental data published in PubChem BioAssay (NCATS).
# Inconclusive results are not listed. Activity calls are given as the source filed them. Calls come from the whole dose curve; as a rule, active = well fitted cell-killing curve with a large enough effect; inconclusive = small, poorly fitted or top-dose-only effect; inactive = no such curve, though single readings can be large or run the other way.
# Experiment: qHTS of pediatric cancer cell lines to identify multiple opportunities for drug repurposing: Confirmatory screen for SK-N-MC cells (AID 1347111);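 note: cells exposed to compound for 48 h before the readout; nearly all actives have a fitted effect of over 70% in size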
# Settings: SK-N-MC cell viability; series mostly up to 45.9 µM
# From the text: Drug repurposing or repositioning has been offered as a strategy for drug development in oncology programs. This approach has special potential for childhood cancers and other rare or orphan diseases, where the expected return on new drug development has been a disincentive to pharmaceuticals.
# In this project we exploit the poly-pharmacology of drugs to discover new indications via phenotypic screening of a panel of 19 well-characterized cell lines derived from solid tumors seen in children and adolescents. The goal is to identify approved drugs with previously unrecognized anticancer properties that has the potential to reveal new mechanisms and biological processes involved in carcinogenesis or drug resistance. We employed a titration-based paradigm (quantitative high-throughput screening or qHTS), where all compounds were tested at multiple concentrations for their effect on cell viability. Concentration-response curves (CRCs) were derived directly from the primary screen, and both potency and efficacy values were used to identify compounds with robust bioactivity profiles. We screened the NIH Chemical Genomics Center (NCGC) Pharmaceutical Collection (NPC) and Mechanism Interrogation Plate (MIPE) small molecule collections of approved and investigational compounds against these cell lines; and measured metabolically active cells after 48 hours of compound treatment as a proxy for cell viability.
# Assay Submitter: Nathalia J. Martinez, National Center for Advancing Translational Sciences, National Institutes of Health, Rockville, MD, USA; email: natalia.martinez@nih.gov
# [1] Shen, M et al. Quantitative high-throughput phenotypic screening of pediatric cancer cell lines identifies multiple opportunities for drug repurposing. Oncotarget 2017 Dec 19;9(4):4758-4772. PMID 29435139.
# The cells were obtained from University of North Carolina (UNC), Pediatric Preclinical Testing Program (PPT), and Coriell Institute (CI).
# qHTS cell viability assay:
# Cells were assayed in growth media at a density of 500-1,000 cells/well. Five microliters of cells were dispensed into 1,536-well, white, solid-bottom, TC-treated plates (Greiner Bio One) using a multidrop dispenser and incubated at 37 degrees C, 5% CO2, under a humidified atmosphere for 5 hours. Twenty-three nanoliters of compounds and controls (neutral control DMSO or positive control bortezomib at final concentration of 2.3 µM) were subsequently transferred by Kalypsys pintool. For primary screens, the MIPE collection was tested at 11-point dilutions (final concentrations range from 0.78 nM to 46 µM) and the NPC collection at 8-point dilutions (final concentrations range from 0.59nM to 46 µM). Compounds tested in follow-up screens were assayed at 11-point dilutions. Cells were incubated for 48 hours, followed by addition of 3 uL of CellTiter-Glo (Promega). After a 15 min incubation at room temperature, samples were analyzed for luminescence intensity using a ViewLux High-throughput CCD imager equipped with clear filters.
# Potency is the fitted concentration of half-maximal effect.
row,SMILES,Potency
1,Cc1ccccc1-n1c(Cn2cnc3c(N)ncnc32)nc2cccc(C)c2c1=O,inactive
2,C[C@H]1CCCC=CC2C[C@H](O)C[C@@H]2[C@H](O)C=CC(=O)O1 (some centres undefined),104 nM (active)
3,O=C(N[C@H]1CN2CCC1CC2)c1ccc(Cl)cc1,1170 nM (active)
4,COc1cc2cc(c1Cl)N(C)C(=O)C[C@H](OC(=O)C(C)C)[C@]1(C)O[C@H]1[C@H](C)[C@@H]1C[C@@](O)(NC(=O)O1)[C@H](OC)C=CC=C(C)C2,1.3 nM (active)
5,O=C(O)CCCOc1ccc(Cl)cc1Cl,43400 nM (active)
6,CC(=O)[O][Hg][c]1ccccc1,827 nM (active)
7,CC[C@H]1C=CC=CC[C@@H](C)[C@H](O)[C@@](C)(O)C(=O)[C@@H](C)[C@H](O)[C@@H](C)C(=O)[C@@H](C)[C@H](O)[C@@H](C)C=CC(=O)O[C@@H]2[C@@H](C)[C@H](CC1)O[C@]1(CC[C@H](C)[C@H](C[C@@H](C)O)O1)[C@H]2C,233 nM (active)
8,Cc1c(C(=O)Nc2cccc(C(F)(F)F)c2)cc(-c2ccccc2)n1CCCN1CCOCC1,26900 nM (active)
9,C[C@@H]1CC[C@@]2(OC1)O[C@H]1C[C@H]3[C@@H]4CC=C5C[C@@H](O[C@@H]6O[C@H](CO)[C@@H](O[C@@H]7O[C@@H](C)[C@H](O)[C@@H](O)[C@@H]7O)[C@H](O)[C@@H]6O[C@@H]6O[C@@H](C)[C@H](O)[C@@H](O)[C@@H]6O)CC[C@]5(C)[C@@H]4CC[C@]3(C)[C@@H]1[C@H]2C,2330 nM (active)
10,CC(=Cc1csc(C)n1)[C@@H]1C[C@H]2O[C@@H]2CCC[C@H](C)[C@@H](O)[C@@H](C)C(=O)C(C)(C)[C@@H](O)CC(=O)O1,20.8 nM (active)
11,O=[N+]([O-])c1c(Cl)c(Cl)cc(Cl)c1Cl,38000 nM (active)
12,CC(C)(O)C=CC(=O)[C@](C)(O)[C@H]1[C@H](O)C[C@]2(C)[C@@H]3CC=C4[C@@H](C=C(O)C(=O)C4(C)C)[C@]3(C)C(=O)C[C@@]12C,147 nM (active)
13,O=C(Nc1ccncc1)C(=O)c1cn(Cc2ccc(Cl)cc2)c2ccccc12,329 nM (active)
14,CC(C)(C)C(O)C(Oc1ccc(Cl)cc1)n1cncn1 (centres undefined),inactive
15,C=CCON=C(C[C@H]1O[C@@H]2O[C@]3(C)CC[C@@H]4[C@H](C)CC[C@@H]([C@H]1C)[C@@]24OO3)[C@H]1O[C@@H]2O[C@]3(C)CC[C@H]4[C@H](C)CC[C@@H]([C@@H]1C)[C@@]24OO3,147 nM (active)
16,Cc1[nH]nc2ccc(-c3cncc(OC[C@@H](N)Cc4c[nH]c5ccccc45)c3)cc12,1470 nM (active)
17,COc1ccc2c(c1)CN(C)CC2c1ccc(Cl)c(Cl)c1 (centres undefined),6570 nM (active)
18,CC=C(C)C(=O)O[C@H]1C(C)=C2[C@@H]3OC(=O)[C@@](C)(O)[C@@]3(O)[C@@H](OC(=O)CCC)C[C@](C)(OC(C)=O)[C@@H]2[C@@H]1OC(=O)CCCCCCC,inactive
19,Cc1ccccc1-n1c(Cn2ncc3c(N)ncnc32)nc2cccc(C)c2c1=O,1040 nM (active)
20,CC=C(C)C(=O)N[C@@H](c1ccccc1)[C@@H](O)C(=O)O[C@H]1C[C@@]2(O)[C@@H](OC(=O)c3ccccc3)[C@@H]3[C@]4(OC(C)=O)CO[C@@H]4C[C@H](O)[C@@]3(C)C(=O)[C@H](OC(C)=O)C(=C1C)C2(C)C,36.9 nM (active)
21,CC1=C(O)C(=O)C=C2C1=CC=C1[C@@]2(C)CC[C@@]2(C)[C@@H]3C[C@](C)(C(=O)O)CC[C@]3(C)CC[C@]12C,1170 nM (active)
22,CC(C)[C@]12O[C@@H]1[C@@H]1O[C@]13[C@]1(O[C@H]1C[C@@H]1C4=C(CC[C@@]13C)C(=O)OC4)[C@H]2O,46.5 nM (active)
23,CC(=Cc1csc(C)n1)[C@@H]1C[C@H]2O[C@]2(C)CCC[C@H](C)[C@@H](O)[C@@H](C)C(=O)C(C)(C)[C@@H](O)CC(=O)O1,5.9 nM (active)
24,CC[C@@H]1[C@@H](C)O[C@@](O)([C@@H](C)[C@H](O)[C@H](C)[C@H]2OC(=O)C=CC=C[C@@H](C)[C@@H]([C@@H](C)[C@@H](O)[C@H](C)[C@@]3(O)C[C@H](O[C@H]4C[C@H](O)[C@H](O)[C@H](C)O4)[C@H](CC)[C@@H](C)O3)OC(=O)C=CC=C[C@@H]2C)C[C@H]1O[C@H]1C[C@H](O)[C@H](O)[C@H](C)O1,inactive
25,C[C@@H]1O[C@@H](O[C@@H]2C=C3CC[C@@H]4[C@@H](CC[C@]5(C)[C@H](c6ccc(=O)oc6)CC[C@@]45O)[C@@]3(C)CC2)[C@H](O)[C@H](O)[C@H]1O,32.9 nM (active)
26,CC[C@@]1(O)C(=O)OCc2c1cc1n(c2=O)Cc2cc3ccccc3nc2-1,29.3 nM (active)
27,CC(C)N[C@@H]1CCn2c(=O)[nH]c3cccc(c32)[C@@H]1O,18500 nM (active)
28,CCCCCC[C@H]1C(=O)O[C@H](C)[C@H](NC(=O)c2cccc(NC=O)c2O)C(=O)O[C@@H](C)[C@@H]1OC(=O)CC(C)C,46.5 nM (active)
29,O=c1[nH]c2ccc(Cl)cc2c(N[C@@H]2CN3CCC2CC3)c1-c1nc2ccccc2[nH]1,293 nM (active)
